Measured values: PubChem BioAssay (NCI)
About 83,000 compounds went through this panel and 20% of them were active in at least one assay; those are over-represented in the sample as a whole.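 Activity criterion: percent growth below 10, measured after cells in 96-well plates were exposed to a single compound concentration for 48 hours.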 Unmarked numbers belong to inactive results. Active and inactive are the calls of the source.

System: MDA-MB-468 breast
Test: NCI-60 one-dose screen, 48 h (100 = growth as untreated, 0 = no growth, -100 = all killed)
Details: 10 µM unless noted

Compound | growth
CCOC(=O)Cc1csc2nc(-c3ccccc3)nn12 | 108%
CCOC(=O)C(COS(C)(=O)=O)(COS(C)(=O)=O)C(=O)OCC | 122%
COc1ccc(NC(=O)c2cc(OC)c(OC)c(OC)c2)cc1O | 29.8%
c1ccc(-c2cn3ccnc3c(-c3ccc4c(c3)ncn4C3CCCCC3)n2)cc1 | 112%
CC(=O)C1=NN(c2ccc(Cl)cc2)C(=O)CN1C | 102%
c1nc(SC2=NCCN2)c2[nH]cnc2n1 | 14.7%
Nc1nc2ccccc2c2c(=O)c3cccc(Cl)c3sc12 | -0.88% (active)
CCN(CC)c1ccc(/C=N/NC(=O)C[N+](C)(C)C)cc1 | 112%
COc1cc2cn3c4ccc(O)cc4[nH]c(=O)c3c2cc1OC | -27.4% (active)
CC(C)C1C2=C(NCCN1C(=O)Cc1ccccc1)C(C)(C)N(Cc1ccccc1)C2=O (stereo unspecified) | 95.5%
CCCCCCc1cc2cc(-c3csc(/C=C/c4ccccc4)n3)c(=O)oc2cc1O | -21.1% (active)
O=S1SC(c2ccccc2)=NN1c1cc(F)cc(F)c1 (stereo unspecified) | 44.4%
Cc1ccc(-c2c(-c3ccccc3)c(=O)oc3ccc(C)cc23)cc1 | 97.3%
COc1cc(Cn2c(SCCC(=O)Nc3ccc(F)cc3)nc3ccccc3c2=O)cc(OC)c1OC | 88.1%
CCN1CCN(Cc2ccc(NC(=O)Nc3ccc(-n4ccc5c(NC(=O)c6ccccc6)nccc54)cc3)cc2C(F)(F)F)CC1 | 60.1%
CCCCOc1ccc(S(=O)(=O)N2CCN(c3nc(C)cc(N4CCOCC4)n3)CC2)cc1 | 34.8%
